Assay outcomes as filed in PubChem BioAssay.
This is a sample that favours compounds with a hit; in the whole collection about 4% have one here.
EWS-Fli block – EWS/Fli transcriptional activity inhibition. A673 NR0B1-luciferase reporter, viability-normalised. inhibition, % at 12.6 µM. hit rate 0.67% among 350,000. AID 651661;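 active = mean inhibition of at least 50% after viability correction, with every replicate also passing that limit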;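 note: firefly luciferase signal divided by Alamar Blue viability fluorescence both relative to DMSO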
MITF TRPM1 inh – MITF TRPM1 promoter inhibition in SK-MEL-5 cells. inhibition, % at 12.5 µM. SK-MEL-5 TRPM1 promoter luciferase, 24 h. AID 488899. hit rate 0.83% among 330,000;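 active = mean inhibition across replicates of 60% or more, whatever share of single replicates reaches that level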
PAX8 inh HTS – PAX8 transcriptional activity inhibition; inhibition, % at 12.6 µM; hit rate 1.2% among 360,000; RMG-I TPO-luciferase reporter, SteadyGlo, 24 h; AID 652154;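 active = mean replicate inhibition at least 60% with every replicate also reaching 60%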;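 note: luciferase light reporting Pax8 driven TPO promoter activity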
esBAF inh – blocks esBAF chromatin remodeling in mouse ES cells; Bmi1-luciferase knock-in reporter, 24 h; 100% = twice the neutral-well signal; reporter increase, % at 12.5 µM; hit rate 2% among 350,000; AID 602393; in the data active = activation above about 40%;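 note: a rise in the Bmi1 reporter signal indicates esBAF inhibition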
Wnt act – Wnt/beta-catenin pathway activation | activation, % at 9.35 µM | Wnt/beta-catenin reporter cell assay, activator, plate reader | hit rate 1.2% among 300,000 | AID 743398; in the data active = activation above about 30%, passing the limit was not always enough
MITF TRPM1 HTS – increases MITF-driven TRPM1 promoter luciferase signal. SK-MEL-5 TRPM1-promoter luciferase, 24 h; % of positive control, neutral wells = 0. activation, % at 12.5 µM. hit rate 0.75% among 300,000. AID 588334;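 active = mean activation of at least 80% with every replicate also reaching 80%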
Hits are given with their value; – = inactive; ? = inconclusive; · = no result shown.

SMILES | EWS-Fli block | MITF TRPM1 inh | PAX8 inh HTS | esBAF inh | Wnt act | MITF TRPM1 HTS
Cc1ccc(-c2cc(C(=O)NCc3ccccn3)c3ccccc3n2)cc1C | · | – | · | 48 | · | –
CN(C)C(=O)C[C@H]1CC[C@@H](NC(=O)c2ccc(F)cc2)[C@H](CO)O1 | – | · | – | – | · | ·
O=C(c1cc(-c2ccc(F)cc2)on1)N1CCCCCC1 | – | – | – | – | – | 138
COc1cccc(Nc2nc(-c3cccnc3)cs2)c1 | – | – | – | ? | – | 80.6
C[C@@H]1CN([C@H](C)CO)S(=O)(=O)c2ccc(C#CC(C)(C)O)cc2O[C@@H]1CN(C)Cc1ccc(-c2ccccc2)cc1 | – | · | · | – | · | ·
O=C(NCC[C@@H]1CC[C@@H](NS(=O)(=O)Cc2ccccc2)[C@H](CO)O1)C1CCCC1 | – | · | – | – | · | ·
O=C(NC1CCCCC1)C(=S)NCc1ccccc1 | – | – | – | 50.4 | – | –
COc1ccc(/C=N/NC(=O)c2[nH]c3ccc(Br)cc3c2-c2ccccc2)cc1 | · | 68 | 102 | · | – | –
CC(=O)c1sc(Nc2ccc3c(c2)OCO3)nc1C | – | · | – | 47 | ? | ·
O=C(N[C@@H]1CC[C@H](CCNC(=O)C2CCCCC2)O[C@@H]1CO)c1ccncc1 | – | · | – | – | · | ·
Oc1c(CN2CCN(c3ccccn3)CC2)cc(Cl)c2cccnc12 | · | 84 | · | · | · | –
Cc1cccc(OCC(O)Cn2c(=N)n(CCN3CCCCC3)c3ccccc32)c1 (stereo not drawn) | · | 79.1 | – | – | – | ·
CN(C)CC#Cc1ccc([C@@H]2[C@H]3CN(C(=O)C4CC4)CCCCN3[C@H]2CO)cc1 | – | · | – | · | · | ·
COc1ccc(OCC(O)Cn2c(=N)n(Cc3ccccc3)c3ccccc32)cc1 (stereo not drawn) | · | – | – | – | · | ·
CN(C)c1ccc(C(=O)N2CCN(c3cc(C(F)(F)F)nc4ccccc34)CC2)cc1 | – | – | – | – | 54.7 | –
COC(=O)[C@@H](NC(=O)NCCC1=CCCCC1)C(C)C | – | – | – | – | 65 | –
O=C(c1ccc(F)cc1)N1CC(=O)N2[C@H](CO)[C@H](c3ccc(C#Cc4ccc(F)cc4)cc3)[C@H]2C1 | – | · | – | · | · | ·
C[C@@H]1CN([C@H](C)CO)C(=O)Cc2cc(NC(=O)Nc3ccc(C(F)(F)F)cc3)ccc2O[C@H]1CN(C)C(=O)Nc1cccc2ccccc12 | – | · | – | – | · | ·
Cc1ccc(-c2nc3ccc(Br)cn3c2Cc2cccc(Cl)c2)cc1 | – | · | – | 43 | – | ·
CCN(CC(=O)Nc1c(F)cccc1F)C(=O)c1cc(S(=O)(=O)N(CC)CC)ccc1N1CCCCC1 | · | – | 88 | – | – | –
Cc1cc(=O)oc2ccc(OC(=O)CN3C(=O)c4cccc([N+](=O)[O-])c4C3=O)cc12 | – | – | 147 | · | – | –
NC(=O)C1CCN(C(=O)/C=C/c2cccc(Br)c2)CC1 | – | – | – | – | – | –
O=c1[nH]c(=O)n(C2OC(CO)C(O)C(O)C2O)cc1F (stereo not drawn) | – | · | · | · | – | ·
CCCCCN=C(C)c1c(O)c2ccccc2oc1=O | · | – | · | 58 | – | –
O=C(NCc1ccc(F)cc1)[C@@H]1[C@@H](CO)[C@@H]2Cn3c(ccc(C4=CCCCC4)c3=O)[C@H]1N2 | – | · | · | – | · | ·
SMILES | EWS-Fli block | MITF TRPM1 inh | PAX8 inh HTS | esBAF inh | Wnt act | MITF TRPM1 HTS
COC(=O)c1sc(-c2ccc(C(C)(C)C)cc2)cc1NC(=O)c1ccccc1C(=O)O | – | – | – | · | 46 | ·
CO[C@H]1CN(C)C(=O)c2cc(NC(=O)C3CCCC3)ccc2OC[C@H](C)NC[C@H]1C | – | · | – | – | · | ·
COc1ccc(N2C(=O)/C(=C/c3cccnc3)NC2=S)cc1 | · | – | – | · | – | –
C[C@H](CO)N1C[C@H](C)[C@H](CN(C)Cc2ccc3c(c2)OCO3)Oc2ccc(NC(=O)Nc3cccc4ccccc34)cc2C1=O | – | · | 94 | – | · | ·
Cc1cccc(NC(=S)NNC(=O)c2csc(C(C)C)c2)c1 | · | – | – | – | 50.3 | ·
O=c1sc2ccccc2n1CCOc1ccccc1 | · | – | – | 44.9 | – | –
N#CCc1ccc(NC(=O)/C=C/c2ccc([N+](=O)[O-])o2)cc1 | · | 100 | · | – | · | –
Cc1cccc(-n2cnc3cc(C(=O)N4CCCCC4)ccc32)c1 | · | – | · | 44 | – | –
COc1cc(-c2cnc3c(NC=O)cc(-c4ccc(S(C)(=O)=O)cc4)cn23)cc(OC)c1OC | – | · | 62.1 | – | – | ·
Cc1ccc(Nc2nc(N)nc(CSC(=S)N3CCOCC3)n2)c(C)c1 | – | – | – | · | – | –
CNC(=O)C[C@@H]1CC[C@H]2[C@H](COc3ccc(NC(=O)c4ccccc4Cl)cc3C(=O)N2C)O1 | – | · | – | – | · | ·
Cc1cccc(/N=C/c2sc3ccccc3c2O)n1 | – | – | – | – | 46 | –
COc1ccc(S(=O)(=O)Nc2cccc3c2O[C@H](CN(C)Cc2ccc(C(=O)Nc4ccccc4N)cc2)[C@@H](C)CN([C@@H](C)CO)C3=O)cc1 | – | · | – | · | · | ·
C[C@H]1CN([C@@H](C)CO)C(=O)c2cc(-c3ccc(F)cc3)cnc2O[C@@H]1CN(C)C(=O)Nc1ccc(F)cc1 | – | · | · | – | · | ·
CCN1/C(=C/c2ccc3cc(C)ccc3[n+]2CC)Sc2ccccc21 | – | 101 | 93 | · | – | –
O=C1N/C(=C/c2ccc(N3CCCC3)cc2)C(=O)N1c1ccccc1 | – | – | – | · | – | –
COc1cccc(NC(=O)N[C@@H]2CC[C@@H](CC(=O)Nc3ccccc3)O[C@@H]2CO)c1 | – | · | – | – | · | ·
CCc1ccc(NC(=O)c2cc(C)no2)cc1 | – | – | – | 55.5 | – | –
C[C@@H]1CN([C@H](C)CO)C(=O)c2cc(NC(=O)Nc3cccc4ccccc34)ccc2O[C@@H]1CN(C)C(=O)Nc1cccc2ccccc12 | – | · | 78 | – | · | ·
COc1ccc(N2Cc3ccc(OC)c(OC)c3C2=O)cc1 | – | – | – | – | – | 86
CCc1cccc2sc(N3CCN(C(=O)c4ccc([N+](=O)[O-])o4)CC3)nc12 | · | 77 | · | – | · | –
CO[C@@H]1CN(C)C(=O)c2ccc(NC(C)=O)cc2OC[C@@H](C)N(C(=O)C2CCC2)C[C@@H]1C | – | · | – | – | · | ·
